According to ChEMBL document CHEMBL4513216, “Probing the Open Global Health Chemical Diversity Library for Multistage-Active Starting Points for Next-Generation Antimalarials” (ACS Infect Dis, 2020):
The campaign covered roughly 69,000 compounds. About 8,600 (12%) showed an effect of 50% or more. The entries come from a sample that favours strong results as a whole.

Each molecule was assayed on Plasmodium berghei (assay: Screen against P. berghei liver stage (PbLuc), transformed with Luciferase, at 10uM). Details: tested at 10 uM.
Type: functional, HepG2

Row | SMILES | INHIBITION [%]
1 | CC(C)CN(CC(O)c1ccc(F)cc1)C(=O)c1cc[nH]n1 (stereo not given) | 39.5
2 | CC(O)CN1CCN(C(=O)c2ccn(-c3ccccc3Cl)n2)CC1 (stereo not given) | -12.2
3 | Cc1nccn1-c1ccc(CN2CC3C[C@@H](O)CN3C[C@@H]2C)cc1 (stereo not given in full) | -44.8
4 | CN(c1ccc(C(N)=O)nn1)C1CCC1 | -8.73
5 | Cc1ccc(N2C[C@@H](CN3CCOCC3)[C@@H](CO)C2)nn1 | 20.4
6 | CCOc1cc(CNC(C)c2ccc(F)cc2)ccn1 (stereo not given) | 21.5
7 | CC1CCCN(C(=O)c2occc2COc2cccc(C#N)c2)C1 (stereo not given) | 35.1
8 | Cc1nc(C2CCCN2C(=O)Cc2ccc3c(c2)OCO3)nc(O)c1C (stereo not given) | 22
9 | Cn1cc(CCNC(=O)NC2CCN(Cc3ccccn3)CC2)cn1 | 16.8
10 | COc1cccc(-n2cc(CN(C)Cc3ccnc(C(C)C)n3)cn2)c1 | 15.005
11 | Cc1ccccc1C(=O)N1CCC2(CCC(C(=O)NCC3CC3)O2)CC1 (stereo not given) | -3.58
12 | Nc1nc2c(c(NCc3nccs3)n1)CCN(CC1CCCC1)CC2 | 76.6
13 | Cc1ccccc1C(=O)N1C[C@@H]2CCN(c3cccnc3)C[C@@H]2C1 | 68.4
14 | COc1cccc(-c2nc(CNCCn3cccn3)cs2)c1 | 31.8
15 | CN1C[C@@H]2C[C@H](C(=O)Nc3cccnc3)[C@H](C1)O2 | 41.6
16 | COC(=O)c1ccc(S(=O)(=O)N2CCC(Oc3cccnn3)CC2)cc1 | 26.6
17 | CNc1nc(CNC(=O)Nc2cccc(OC)c2)cs1 | 23.5
18 | O=C(NCCc1coc(-c2ccc(F)cc2)n1)NCC1CCOC1 (stereo not given) | 13.8
19 | NCC(=O)N1CCCC1c1ccc(C(=O)NCc2ccoc2)s1 (stereo not given) | 64.5
20 | c1ccc(COC2C[C@@H]3CN(Cc4cncnc4)C[C@@H]3C2)cc1 (stereo not given in full) | 28
21 | CSc1ccccc1C(=O)N1CCOC(CCN(C)C)C1 (stereo not given) | 12.1
22 | COc1ccc(CN(Cc2cncn2C)CC2CCCO2)cc1 (stereo not given) | 35.2

Row | SMILES | INHIBITION [%]
23 | CC(N)C(=O)N1CCC(Oc2cccc(C(F)(F)F)c2)CC1 (stereo not given) | 26.6
24 | O=C(CN1C(=O)CCC1=O)NCC1(O)CCc2ccccc21 (stereo not given) | 5.58
25 | CCS(=O)(=O)c1ccc2c(c1)OCCO2 | 77.8
26 | Cc1nc(COCc2cnc3n2CCN(C)C3C)cs1 (stereo not given) | 52.3
27 | CNC(=O)[C@H]1C[C@@H]2CN(C(=O)c3cccnc3)C[C@@H]2N1S(C)(=O)=O | 10.5
28 | C=C(C)CN1CCC(NC(=O)Nc2ccc(F)c(C(N)=O)c2)CC1 | 42.3
29 | CCS(=O)(=O)N1CCOC2(COCCN(C(C)=O)C2)C1 (stereo not given) | 18.7
30 | O=C(NCCNc1ncccn1)C1CCCC1 | 26.4
31 | CCc1ccccc1CNC(=O)CCc1cnn(C)c1 | 16.6
32 | c1ccc(-n2ccc(CN3CCCCC3Cn3cncn3)n2)cc1 (stereo not given) | -10.1
33 | CC(c1cccc(-c2ncccc2F)c1)N(C)C (stereo not given) | -17.4
34 | CCOCC1CN(CCc2ccccc2)Cc2c1cnn2C (stereo not given) | 50
35 | O=C(NCc1cccnc1OCC(F)(F)F)N1CCOCC1 | 69.3
36 | CCOCCC(=O)N(CCC#N)c1ccc(C)c(C)c1 | -2.27
37 | COCCC(=O)N1C[C@@H](c2ccc(F)c(F)c2)[C@@]2(CCCC(=O)N2)C1 | 17.4
38 | CCc1nc(C)c(C(=O)NCCNc2cnccn2)s1 | 4.88
39 | O=C(NCCn1ccnc1-c1cc2n(n1)CCNC2)c1ccncc1 | 62.4
40 | CC(C)c1cc(C2CCN(C(=O)Cn3cnnn3)CC2)[nH]n1 | 35.1
41 | Cc1cc(C)n2c(CNCCNc3ccccc3)cnc2n1 | -35.2
42 | N#Cc1ccc(N2CCCC3(CCN(c4cccnc4)CC3)C2)cc1 | 85.6
43 | c1cnc(N2CCN(C3CCC[C@@H]4CN(CC5CC5)C[C@H]34)CC2)nc1 (stereo not given in full) | -34.7
44 | Cc1cc(NC(C)c2nncn2C2CCCC2)n2nc(C)c(C)c2n1 (stereo not given) | 32.1

Row | SMILES | INHIBITION [%]
45 | Cc1ccc(N2CC[C@H]3C[C@H](C(=O)NCc4ccco4)O[C@@H]3C2)cc1 | 40.1
46 | Cc1c(Br)cnn1CCC(=O)N(C)Cc1c(Cl)cnn1C | 32.2
47 | CCCc1nc(C)cc(N2CCC3(CCC(=O)N(CC(N)=O)C3)CC2)n1 | -42.1
48 | NC(=O)c1cc(C2CCCN(C(=O)CCc3ccccn3)C2)n[nH]1 (stereo not given) | -19.9
49 | Cc1nn(C)cc1S(=O)(=O)NCC(c1ccccc1)N1CCCCCC1 (stereo not given) | 36.7
50 | CCN(C(=O)CCn1cccn1)C1CC1 | 36.2
51 | c1ccc(CCN2CCN(c3ccc4nncn4n3)CC2)cc1 | 60.9
52 | CCOCCNS(=O)(=O)c1cc(C)c2nc(O)cc(C)c2c1 | 16.3
53 | Cc1ccc(CN2CC[C@@H]3[C@@H](CO[C@H]3CN(C)C)C2)o1 | 61.1
54 | Cc1nc(C)n(CC2CCCN2CC(=O)Nc2c(C)n[nH]c2C)n1 (stereo not given) | 29.305
55 | Cc1occc1C(=O)Nc1ccnc(OC2CCOC2)c1 (stereo not given) | 7.84
56 | CN(CCO)C[C@@H]1CN(C(=O)c2cccc(OC(F)F)c2)C[C@@H]1CO | 3.19
57 | O=C(CC1CCN(CCc2ccccc2)CC1)NC1CCOCC1 | 25.8
58 | CCc1cnc(NCCS(=O)(=O)CC(C)C)nc1 | 53.7
59 | O=C1CCC2(CCN(Cc3ccc(F)cc3)CC2)N1CCN1CCCC1 | -22.1
60 | Cc1ccc(C(=O)NCC(O)c2ccc(F)c(F)c2)c(=O)[nH]1 (stereo not given) | 26.6
61 | COc1ccccc1C1(O)CCCN(C(=O)c2ccnn2C(C)C)C1 (stereo not given) | -24.4
62 | CCC1CN(C)c2ccccc2CN1C(=O)Nc1ccccc1OC (stereo not given) | 63.5
63 | CC(Cn1cccn1)NC(=O)N1CCN(Cc2ccncc2)CC1 (stereo not given) | -4.94
64 | CCc1ccc(-c2cc(C(F)(F)F)nc(N3CCC(N)CC3)n2)cc1 | 91.4
65 | CN(Cc1ccccc1)C(=O)CCNS(=O)(=O)c1cccnc1 | -17.6
66 | Cc1nn2c(N3CCCC(C#N)C3)cc(-c3ccccc3)nc2c1C (stereo not given) | 19.5

Row | SMILES | INHIBITION [%]
67 | COc1ccc(C(=O)NCC2CCCN(C3CCOCC3)C2)c(O)c1 (stereo not given) | 57.4
68 | NC(=O)c1cccnc1N1CCN(c2ncnc3c2CCNC3)CC1 | 31.7
69 | CC(C)COC1CCN(S(=O)(=O)Cc2cccc(F)c2)CC1 | 20.9
70 | CCNC(=O)[C@@H]1C[C@@H](NC(=O)Cc2ccccn2)CN1CCCSC | 41.8
71 | O=C(c1cc2c(s1)CCC2)N1CCCC(c2cnccn2)C1 (stereo not given) | -94
72 | Cc1noc(OCc2ccc(C#N)cc2)n1 | 64.5
73 | O=C([C@@H]1COC[C@H]2CN(c3ccncn3)C[C@H]21)N1CCCC1 | -10.3
74 | CCOCCCC(=O)NCCC(=O)N1CCN(c2ccccn2)CC1 | -39.5
75 | Cc1cc(C)n(CC2CCCN2C(=O)c2cccnc2N(C)C)n1 (stereo not given) | 21
76 | CCc1nnc(CN(CC)C(=O)C2CC(=O)N(Cc3cccnc3)C2)o1 (stereo not given) | 23.5
77 | COc1ccc(OCCNCc2c(C)nn(C)c2N(C)C)cc1 | -7.1
78 | Cn1c(=O)c2sccc2n(CC(=O)Nc2cccc(Cl)c2)c1=O | -25.5
79 | CNS(=O)(=O)CC(=O)NC(c1cc(C)sc1C)C(C)C (stereo not given) | 16.6
80 | O=C(NCCO)Nc1cnc2cc(Cl)ccc2c1O | 24.4
81 | COCC(=O)N1CCC(c2cc3nc(C)cc(C(F)(F)F)n3n2)CC1 | 20.15
82 | Cc1ccc2c(c1)CN(C(=O)c1ccccc1F)C(CN(C)C)CO2 (stereo not given) | 23.9
83 | CSCC(C)(O)CNC(=O)c1ccc(Br)cc1F (stereo not given) | -59.2
84 | O=C(NC1CCN(CC2CC2)C1)c1ccc(C(=O)c2cc[nH]c2)cc1 (stereo not given) | 10.6
85 | COCC(=O)N1CCC2(CC1)CC(COC)N(Cc1ccccn1)C2 (stereo not given) | 26.7
86 | CCc1ncncc1C(=O)N1CCCN(Cc2ccc(C#N)cc2)CC1 | 19.6
87 | CCN1c2ccc(-c3cncn3CC(=O)NC(C)(C)C)cc2CC1C (stereo not given) | 59.3
88 | C[C@@H]1CN(Cc2cc(C(F)(F)F)ccc2F)CC[C@@]1(O)C1CC1 | -45

Row | SMILES | INHIBITION [%]
89 | O=C(Nc1cccc2c1CCCC2)c1cccnc1N1CCCNCC1 | 53
90 | N#Cc1ncn(CCS(=O)(=O)c2ccc(Br)cc2)n1 | 41.4
91 | Cc1cnn(Cc2cc(F)ccc2F)c1NC(=O)C1CCOCC1 | 72.3
92 | Cc1nc(O)cc([C@@H]2CN(C(=O)C3CC3)C[C@H]2c2ccccc2F)n1 | 60.55
93 | COc1ccc(-n2ccc(C(=O)N3CCN(C)CC3C)n2)cc1 (stereo not given) | 20.9
94 | COc1cccc(OC)c1CN1CC(=O)N(c2ccc(C)cc2)CC1C (stereo not given) | 76.8
95 | Cn1cc(N2CC3(CCN(Cc4ccccc4)CC3)OCC2=O)cn1 | 14.1
96 | CN(C)Cc1ccnc(C2CCCN2Cc2cc3ccccc3s2)n1 (stereo not given) | 19.6
97 | Cc1noc(CN(C)Cc2ccc3c(c2)OCO3)n1 | 19.2
98 | CC(=O)N1N=C(c2ccccc2)OC1C(=O)NCCOc1ccccc1 (stereo not given) | -12.2
99 | CC(NC(=O)Nc1cccnc1N1CCCC1)c1ccccn1 (stereo not given) | -17.9
100 | Cc1ccc(S(=O)(=O)NCC(C)(C)N)c(F)c1 | 8.51
101 | Cc1nc(C(=O)N2CCCC(n3cncn3)C2)cs1 (stereo not given) | 31.1
102 | CCC(=O)Nc1cccc(OCC(=O)N(C)Cc2nccn2CC)c1 | 66.1
103 | CCc1nn(C)c(Cl)c1CN1CCN(c2nc(C(N)=O)cs2)CC1 | 24.1
104 | Cc1nn(C)c2c(NCCCn3cccn3)nc(C3CC3)nc12 | 42.4
105 | O=C(CCn1cccn1)NCCOc1ncc(Cl)cc1Cl | 53.3
106 | CNc1cc(N2CCC(O)(CNC(=O)c3ccc(C)nc3)C2)ncn1 (stereo not given) | 12.3
107 | Cc1ccc(CN2CCOCC2c2[nH]ncc2C)cn1 (stereo not given) | 13.635
108 | Cc1nc2ccccc2nc1NCc1cccc(OCC2CCCO2)c1 (stereo not given) | 83.9
109 | COC1CCN(S(=O)(=O)N2CCCC2c2ccco2)CC1 (stereo not given) | 49
110 | Cc1ccsc1CN(CCN(C)C)Cc1ccccn1 | 35.1
